Screening data: PubChem, National Center for Advancing Translational Sciences (NCATS)
This is a sample that favours compounds with a hit; in the whole collection about 14% have one here.
Giardia FBPA inh: inhibitors of Giardia lamblia fructose-1,6-bisphosphate aldolase; A8B2U2; purified Giardia FBPA; Potency, µM (highest dose often 59.6 µM), inactives show at the highest dose activity, negative = inhibition, hits mostly inhibitors; actives 0.71% (n = 290,000); AID 2451; note: potency is the fitted concentration of half-maximal effect; nearly all actives have a fitted effect of over 55% in size
Target sequence (A8B2U2 whole entry, looked up): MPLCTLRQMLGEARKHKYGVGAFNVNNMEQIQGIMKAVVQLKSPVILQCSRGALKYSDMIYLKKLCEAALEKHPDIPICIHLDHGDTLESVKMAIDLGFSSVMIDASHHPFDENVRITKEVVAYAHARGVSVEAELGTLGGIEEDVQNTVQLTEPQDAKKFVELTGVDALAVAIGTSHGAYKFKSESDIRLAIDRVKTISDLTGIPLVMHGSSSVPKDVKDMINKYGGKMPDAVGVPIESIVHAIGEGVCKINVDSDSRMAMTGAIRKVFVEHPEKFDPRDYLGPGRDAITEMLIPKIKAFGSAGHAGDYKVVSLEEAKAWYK
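40 nM FBPA preincubated 10 min at RT with compound (up to 57.5 uM final), then substrate plus GAPDH/TPI/NAD/arsenate coupling and diaphorase/resazurin added. Fluorescence read after 20 min at RT, 525/598 nm.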
Pf growth 96h: P. falciparum growth inhibition at 96 hours | actives 6.9% (n = 320,000) | Potency, µM (titrated, usually from 28.7 µM), for the others: at the top dose activity change, negative = inhibition, actives largely listed as inhibitors | P. falciparum luciferase reporter growth, 96 h; note: potency is the fitted concentration of half-maximal effect
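Erythrocytes infected with luciferase-expressing P. falciparum were dispensed at 2% hematocrit and 0.05% parasitemia (final), then incubated with compounds 96 hours at 37 C in 5% CO2. Luminescence after detection reagent addition reported growth.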
Pf growth 48h: P. falciparum growth inhibition at 48 hours (one generation). P. falciparum luciferase growth in erythrocytes, 48 h. Potency, µM (doses to about 28.7 µM), without a hit: top-dose activity change, negative = inhibition, most hits filed as inhibitors. actives 5.9% (n = 310,000); note: potency is the fitted concentration of half-maximal effect
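First compound was added to culture medium, then infected red cells at 0.1% parasitemia and 2% hematocrit (final). After incubation at 37 C under 5% CO2, luciferase detection reagent was dispensed and light output recorded.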
Sm TGR block: blocks Schistosoma mansoni thioredoxin glutathione reductase | Q962Y6 | purified TGR, DTNB reduction, TNB absorbance 405 nm | Potency, µM (titrated, usually from 114 µM), for the others: at the top dose activity change, negative = inhibition, hits mostly inhibitors | actives 3% (n = 360,000) | AID 485364; note: potency is the fitted concentration of half-maximal effect; nearly all actives have a fitted effect of over 60% in size
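First, TGR (20 nM dispensed) and NADPH were mixed with compound. Second, a 15 min room-temperature incubation followed. Third, further NADPH and then DTNB were added to start the reaction. Finally, TNB absorbance was monitored kinetically.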
HCMV antiviral: human cytomegalovirus inhibition. actives 4.5% (n = 410,000). activity change, negative = inhibition, % at 57.5 µM. HFF cells, HCMV-luciferase reporter, 72 h; hits give low values; in the data active = activity change below about -60%; inconclusive = no clear call, values can overlap the other calls; inactive = above about -39%
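Steps: HFFs plated, 16 h 37C; compounds added; HCMV-luciferase added to MOI 1 PFU/cell; 72 h 37C; OneGlo reagent, 5 min room temperature; luminescence read, normalized to controls.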
* marks the source's active call; other numbers are inactive results; i = inactive; ? = inconclusive; nt = no result given. Unless noted, calls come from the whole dose curve; as a rule, active = well fitted curve in the direction sought with a large enough effect; inconclusive = small, poorly fitted or top-dose-only effect, or another doubt; inactive = no such curve, though single readings can be large; an effect the other way counts as inactive or inconclusive. % is set by controls: 0 for no effect and ±100 for the full control effect.

SMILES	Giardia FBPA inh	Pf growth 96h	Pf growth 48h	Sm TGR block	HCMV antiviral
CN(C)c1ccc(C(=O)c2ccc(N(C)C)cc2)cc1	-6%	103%	nt	3%	135
Nc1cc(-c2nn[nH]n2)ccc1F	6%	94%	12%	?	-91*
CC1=CCC2C(=O)N(c3ccc(C(=O)Nc4ccccc4Cl)cc3)C(=O)C2C1 (stereo not drawn)	-12%	12%	17%	-2%	-102*
O=C(CSc1nnnn1-c1ccc(C(=O)O)cc1)NC1CC1	nt	?	1%	1%	-5
CC(=O)c1cccc(-c2ccc3c(c2)C(C)(Cc2ccccc2C#N)C(=O)N3)c1 (stereo not drawn)	nt	nt	nt	nt	-66*
Cc1nnc2sc(SCC(=O)N3CCCCC3)nn2c1=O	nt	0.83µM*	2.6µM*	-14%	29
Cc1ccccc1C(=O)N1CCC(C(=O)Nc2ccc(F)cc2F)CC1	nt	nt	nt	4%	5
C=CS(=O)(=O)N(Cc1ccccc1)[C@H](CO)CC(C)C	nt	nt	nt	nt	1
Cc1ccc(C(=O)NC2CCN(S(=O)(=O)c3ccccc3F)CC2)cc1	-2%	13µM*	-6%	-4%	?
COc1cc(C(=O)NC(c2ccccc2)c2ccccc2)cc(OC)c1OC	?	-11%	?	0%	5
CC(C)(C)NC(=O)C(c1ccc(-c2ccccc2)cc1)N(C[C@H]1CC[C@@H]([C@@H]2CC[C@H](CO)O2)O1)C(=O)c1ccc(C(C)(C)C)cc1 (stereo partly drawn)	nt	nt	nt	nt	-101*
Cc1ccc2nc(N=C(N)N)nc(C)c2c1	-1%	20%	?	5%	-89*
CCCCC(=O)OCC(=O)N1N=C(c2c[nH]c3ccccc23)C(O)C1c1ccc(OC)cc1 (stereo not drawn)	0%	-6%	nt	-11%	-61*
CCN1CCN(c2ccc(S(=O)(=O)N3CCCCC3)cc2NC(=O)/C=C/c2ccc([N+](=O)[O-])cc2)CC1	nt	1.9µM*	2.1µM*	6%	-19
CSc1nc(SCCO)c2sc3nc(-c4ccco4)c4c(c3c2n1)CC(C)(C)OC4	-11%	?	?	2.5µM*	30
Cn1c(Cn2c(=O)sc3ccccc32)nnc1SCC(=O)Nc1ccc(Cl)cc1	1%	10µM*	2%	-2%	17
S=C1NCCOc2ccccc21	nt	nt	nt	nt	-5
CC(C)Sc1nc2c(c(=O)n(C)c(=O)n2C)n1C	-1%	0%	13%	5%	112
Cc1cc(C)n(-c2ccc(C(=O)Nc3ccc(C)c(S(=O)(=O)N(C)C)c3)cc2)n1	-4%	12µM*	?	-11%	-81*
CCC(C)(C(=O)NC1CCCCC1)N(Cc1cccs1)C(=O)c1ccccn1 (stereo not drawn)	11%	?	-11%	6%	-28
CCOC(=O)C1=C(C)N=c2s/c(=C\c3ccc(OCC(=O)O)cc3)c(=O)n2C1c1ccc(Cl)cc1 (stereo not drawn)	4%	1.5µM*	9.3µM*	-52%	-23
CC(Cn1cncn1)NC(=O)c1cc(COc2cccc(C(F)(F)F)c2)on1 (stereo not drawn)	nt	15%	-13%	-2%	1
CC(C)c1nc(SCC(=O)Nc2nccs2)c2ccccc2n1	-13%	?	-7%	-8%	?
COc1cc(-c2csc(N3CCOCC3)n2)cc(OC)c1OC	-12%	?	?	5%	137
COc1ccc(-c2nnc(SC(C)C(=O)Nc3ccc4c(c3)OCCO4)o2)cc1 (stereo not drawn)	-6%	12µM*	63%	-15%	95
SMILES	Giardia FBPA inh	Pf growth 96h	Pf growth 48h	Sm TGR block	HCMV antiviral
O=C(NC1CCN(S(=O)(=O)c2ccccc2)CC1)c1ccccc1	2%	15µM*	10%	0%	2
COc1ccc(Nc2ncnc3ccc(C)cc23)cc1	6%	12µM*	?	-11%	-72*
CC(=O)c1c(NC(=O)c2ccccc2)[nH]c(-c2ccccc2)nc1=S	12%	16%	?	0%	-84*
CCc1ccc(NC(=O)Cn2cc(S(=O)(=O)N3CCCC3)c(S(=O)(=O)N3CCCC3)c2)cc1	nt	nt	nt	-7%	16
CCN(CC)S(=O)(=O)c1ccc(S(=O)(=O)Nc2c(C)nn(C)c2C)cc1	nt	-19%	0%	0%	-73*
Cc1ccc(-n2c(=O)c3c(c4cc(C)ccc4n3C)n(CC(=O)Nc3ccc(F)cc3)c2=O)cc1	nt	nt	nt	-3%	-75*
COc1ccc(NC(=O)COC(=O)Cn2cnc3ccccc32)cc1	nt	nt	nt	nt	-4
COc1ccc(C(=O)/C=C/c2ccsc2)cc1CSCC(=O)O	nt	6.6µM*	?	-30%	-39
CCC(=O)Nc1ccc(Cl)c(NC(=S)NC(=O)COc2ccccc2)c1	-8%	35%	26%	-2%	-32
COc1cc2cc(C(=O)NCCc3ccccc3)[nH]c2cc1OC	-1%	?	8%	89µM*	5
Cn1nnnc1SCC1=C(C(=O)O)N2C(=O)C(NC(=O)Cn3nc(C(F)F)cc3C3CC3)C2SC1 (stereo not drawn)	?	-12%	30%	3.5µM*	-23
CC1(C)CC(NC(=O)c2ccc(Br)o2)CC(C)(C)N1	-13%	2%	-1%	-1%	-5
CCCNC(=O)c1ccccc1NC(=O)c1ccccc1N(C)S(=O)(=O)c1ccc(C)cc1	-4%	11%	8.3µM*	-3%	7
CCOc1ccc(CNCCCSc2ncccn2)cc1	?	10µM*	-15%	-11%	3
CCC(=O)C1=C(c2ccccc2)N(C(=O)CC)n2c(nnc2C2CCCCC2)S1	nt	nt	nt	8%	22
C#C[C@]1(O)CC[C@H]2C3CCC4=Cc5oncc5CC4(C)C3CCC21C (stereo partly drawn)	-5%	nt	nt	nt	nt
Cc1ccc(C(=O)Nc2sc3c(c2C(=O)O)CCCCC3)o1	15%	?	-12%	-12%	41
COc1ccc(C(=O)NC(=S)Nc2ccc(S(=O)(=O)Nc3cc(OC)nc(OC)n3)cc2)cc1	?	39%	-14%	14µM*	-12
O=C(Cc1ccccc1[N+](=O)[O-])OCC(=O)N1CCN(c2ccccc2)CC1	nt	7%	2%	-4%	-35
CC/C(=N/Nc1ccccc1Cl)c1cnnc(-c2ccccc2)n1	1%	1µM*	2.3µM*	1%	-30
COc1ccc(Oc2cnc3ccccc3n2)cc1	1%	157%	132%	-2%	-63*
CCC(C)c1ccc(O[C@@H]2O[C@H](CO)[C@@H](O)[C@H](O)[C@H]2NC(C)=O)cc1 (stereo partly drawn)	-2%	nt	nt	nt	nt
O=c1c2ccccc2[nH]c(=S)n1CCN1CCCCC1	-26%	32%	3%	13%	32
O=C(OCc1nnc(-c2ccccc2)o1)C1CC(=O)N(Cc2ccco2)C1 (stereo not drawn)	-2%	28%	2%	14µM*	?
